{
  "source": "the supplement of paper PMC12819154",
  "about": "“High-throughput peptide-centric local stability assay extends protein–ligand identification to membrane proteins, tissues and bacteria” (Nature Structural & Molecular Biology, 2025)",
  "data": [
    {"compound": "CN[C@@H]1C[C@H]2O[C@@](C)([C@@H]1OC)n1c3ccccc3c3c4c(c5c6ccccc6n2c5c31)C(=O)NC4 [staurosporine]", "experiment": "log2 fold change of tryptic peptide abundance, ligand vs vehicle (limited proteolysis) (log2 ratio); higher = more trypsin-susceptible (destabilized)", "conditions": "ligand concentration: 20 uM; sample: mouse liver crude lysate; replicate design: treated separately", "values": [
      {"target": "UniProt Q64310 (peptide sequence: SMFAGVPTMR, peptide start residue: 140)", "sequence (Q64310 whole entry)": "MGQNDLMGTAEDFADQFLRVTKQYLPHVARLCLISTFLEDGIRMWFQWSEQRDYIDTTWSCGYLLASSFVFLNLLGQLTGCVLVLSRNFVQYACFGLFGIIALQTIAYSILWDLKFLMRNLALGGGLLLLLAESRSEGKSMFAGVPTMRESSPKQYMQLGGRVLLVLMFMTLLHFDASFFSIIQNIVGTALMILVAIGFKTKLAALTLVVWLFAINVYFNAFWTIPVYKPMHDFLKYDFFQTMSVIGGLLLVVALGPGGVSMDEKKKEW", "log2 fold change": 0.247},
      {"target": "UniProt Q9WU79 (peptide sequence: ASGGASDGGFSAIK, peptide start residue: 220)", "log2 fold change": 0.201},
      {"target": "UniProt Q9QVP9 (peptide sequence: CWDYDPSDRPR, peptide start residue: 661)", "log2 fold change": -1.22},
      {"target": "UniProt Q8CIE6 (peptide sequence: VTTVTEIGKDVIGLR, peptide start residue: 1203)", "log2 fold change": -0.699},
      {"target": "UniProt P51174 (peptide sequence: SPAHGISLFLVENGMKGFIK, peptide start residue: 225)", "sequence (P51174 whole entry)": "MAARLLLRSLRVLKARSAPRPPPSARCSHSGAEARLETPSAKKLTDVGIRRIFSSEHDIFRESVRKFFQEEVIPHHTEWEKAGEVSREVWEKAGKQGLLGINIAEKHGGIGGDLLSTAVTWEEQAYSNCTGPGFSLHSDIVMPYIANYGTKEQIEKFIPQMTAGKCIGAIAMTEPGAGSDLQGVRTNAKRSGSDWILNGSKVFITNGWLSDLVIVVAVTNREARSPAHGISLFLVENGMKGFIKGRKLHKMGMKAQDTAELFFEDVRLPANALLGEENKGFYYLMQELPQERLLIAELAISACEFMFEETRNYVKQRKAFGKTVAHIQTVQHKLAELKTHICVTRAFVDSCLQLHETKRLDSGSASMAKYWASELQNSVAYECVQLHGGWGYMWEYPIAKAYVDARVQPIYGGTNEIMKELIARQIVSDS", "log2 fold change": 0.439},
      {"target": "UniProt Q9D710 (peptide sequence: EFNLNELYQR, peptide start residue: 254)", "log2 fold change": -0.349},
      {"target": "UniProt P98154 (peptide sequence: GGDPTHFHTVNVAQPVR, peptide start residue: 89)", "log2 fold change": -1.16},
      {"target": "UniProt P19157 (peptide sequence: AFLSSPEHVNRPINGNGK, peptide start residue: 192)", "log2 fold change": -0.521},
      {"target": "UniProt Q9D517 (peptide sequence: GLPPLKYHLLPR, peptide start residue: 196)", "log2 fold change": 0.633},
      {"target": "UniProt Q2NL51 (peptide sequence: LCDFGSAK, peptide start residue: 198)", "log2 fold change": -4.01},
      {"target": "UniProt A2ATU0 (peptide sequence: SSLYSSDIGK, peptide start residue: 380)", "sequence (A2ATU0 whole entry)": "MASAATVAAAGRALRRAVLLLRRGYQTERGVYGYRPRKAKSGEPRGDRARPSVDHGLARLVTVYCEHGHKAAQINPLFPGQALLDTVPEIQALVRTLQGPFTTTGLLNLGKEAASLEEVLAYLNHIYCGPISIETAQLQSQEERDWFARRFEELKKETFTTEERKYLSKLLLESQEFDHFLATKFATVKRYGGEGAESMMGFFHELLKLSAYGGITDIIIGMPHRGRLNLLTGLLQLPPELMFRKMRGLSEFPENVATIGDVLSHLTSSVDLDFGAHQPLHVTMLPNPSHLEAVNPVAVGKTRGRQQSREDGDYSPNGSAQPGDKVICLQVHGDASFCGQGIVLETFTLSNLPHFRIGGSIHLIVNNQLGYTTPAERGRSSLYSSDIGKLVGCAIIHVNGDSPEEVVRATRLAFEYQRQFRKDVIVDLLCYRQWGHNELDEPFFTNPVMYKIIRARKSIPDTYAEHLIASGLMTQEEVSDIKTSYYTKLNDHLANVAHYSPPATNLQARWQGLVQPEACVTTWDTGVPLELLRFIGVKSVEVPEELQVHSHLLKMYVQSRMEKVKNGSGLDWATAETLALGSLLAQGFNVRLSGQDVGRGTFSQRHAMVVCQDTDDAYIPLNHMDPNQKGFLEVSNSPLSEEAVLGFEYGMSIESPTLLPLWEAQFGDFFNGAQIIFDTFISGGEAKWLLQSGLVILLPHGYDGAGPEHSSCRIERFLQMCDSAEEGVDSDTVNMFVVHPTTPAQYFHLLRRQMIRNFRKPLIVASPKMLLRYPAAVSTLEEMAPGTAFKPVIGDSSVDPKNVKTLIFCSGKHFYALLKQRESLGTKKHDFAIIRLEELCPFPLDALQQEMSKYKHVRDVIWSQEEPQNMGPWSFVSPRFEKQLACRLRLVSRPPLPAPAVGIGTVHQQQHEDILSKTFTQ", "log2 fold change": 0.605},
      {"target": "UniProt Q61578 (peptide sequence: NVINTFTQTAR, peptide start residue: 94)", "log2 fold change": 0.834},
      {"target": "UniProt Q64261 (peptide sequence: ISAYGALNHPYFQDLER, peptide start residue: 289)", "sequence (Q64261 whole entry)": "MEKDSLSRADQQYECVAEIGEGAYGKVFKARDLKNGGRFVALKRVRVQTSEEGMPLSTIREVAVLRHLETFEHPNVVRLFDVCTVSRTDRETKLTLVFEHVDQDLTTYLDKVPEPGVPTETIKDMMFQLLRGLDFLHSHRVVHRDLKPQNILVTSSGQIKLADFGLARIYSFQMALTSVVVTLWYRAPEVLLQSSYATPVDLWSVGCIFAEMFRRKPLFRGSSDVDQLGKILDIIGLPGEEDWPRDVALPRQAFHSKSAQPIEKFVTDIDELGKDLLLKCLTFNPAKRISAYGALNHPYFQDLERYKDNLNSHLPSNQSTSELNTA", "log2 fold change": 0.478},
      {"target": "UniProt Q60648 (peptide sequence: IQSILSSGGK, peptide start residue: 170)", "sequence (Q60648 whole entry)": "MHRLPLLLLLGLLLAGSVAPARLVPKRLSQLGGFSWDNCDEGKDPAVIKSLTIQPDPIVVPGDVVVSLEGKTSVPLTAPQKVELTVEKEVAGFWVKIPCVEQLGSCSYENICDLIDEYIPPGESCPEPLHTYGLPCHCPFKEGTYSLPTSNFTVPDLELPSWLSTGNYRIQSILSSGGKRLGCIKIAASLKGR", "log2 fold change": -0.484},
      {"target": "UniProt P28652 (peptide sequence: NLINQMLTINPAKR, peptide start residue: 247)", "sequence (P28652 whole entry)": "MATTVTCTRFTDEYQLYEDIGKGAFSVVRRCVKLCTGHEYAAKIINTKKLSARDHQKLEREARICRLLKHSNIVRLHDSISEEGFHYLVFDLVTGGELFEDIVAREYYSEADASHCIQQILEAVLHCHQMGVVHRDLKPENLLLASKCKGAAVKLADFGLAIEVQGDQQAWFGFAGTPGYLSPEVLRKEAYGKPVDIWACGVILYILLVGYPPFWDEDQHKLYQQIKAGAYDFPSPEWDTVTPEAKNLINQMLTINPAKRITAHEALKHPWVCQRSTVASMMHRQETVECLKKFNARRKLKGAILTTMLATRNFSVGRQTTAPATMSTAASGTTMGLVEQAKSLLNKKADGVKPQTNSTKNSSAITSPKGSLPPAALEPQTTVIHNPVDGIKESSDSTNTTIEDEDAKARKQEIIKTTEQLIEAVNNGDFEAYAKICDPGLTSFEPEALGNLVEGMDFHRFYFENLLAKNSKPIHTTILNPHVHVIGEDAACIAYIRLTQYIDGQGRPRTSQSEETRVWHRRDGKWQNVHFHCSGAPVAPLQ", "log2 fold change": -2.11},
      {"target": "UniProt Q9CXI0 (peptide sequence: NVTHIDQALQEAHR, peptide start residue: 221)", "log2 fold change": -0.267},
      {"target": "UniProt Q6PF93 (peptide sequence: LQALLGDNEK, peptide start residue: 573)", "sequence (Q6PF93 whole entry)": "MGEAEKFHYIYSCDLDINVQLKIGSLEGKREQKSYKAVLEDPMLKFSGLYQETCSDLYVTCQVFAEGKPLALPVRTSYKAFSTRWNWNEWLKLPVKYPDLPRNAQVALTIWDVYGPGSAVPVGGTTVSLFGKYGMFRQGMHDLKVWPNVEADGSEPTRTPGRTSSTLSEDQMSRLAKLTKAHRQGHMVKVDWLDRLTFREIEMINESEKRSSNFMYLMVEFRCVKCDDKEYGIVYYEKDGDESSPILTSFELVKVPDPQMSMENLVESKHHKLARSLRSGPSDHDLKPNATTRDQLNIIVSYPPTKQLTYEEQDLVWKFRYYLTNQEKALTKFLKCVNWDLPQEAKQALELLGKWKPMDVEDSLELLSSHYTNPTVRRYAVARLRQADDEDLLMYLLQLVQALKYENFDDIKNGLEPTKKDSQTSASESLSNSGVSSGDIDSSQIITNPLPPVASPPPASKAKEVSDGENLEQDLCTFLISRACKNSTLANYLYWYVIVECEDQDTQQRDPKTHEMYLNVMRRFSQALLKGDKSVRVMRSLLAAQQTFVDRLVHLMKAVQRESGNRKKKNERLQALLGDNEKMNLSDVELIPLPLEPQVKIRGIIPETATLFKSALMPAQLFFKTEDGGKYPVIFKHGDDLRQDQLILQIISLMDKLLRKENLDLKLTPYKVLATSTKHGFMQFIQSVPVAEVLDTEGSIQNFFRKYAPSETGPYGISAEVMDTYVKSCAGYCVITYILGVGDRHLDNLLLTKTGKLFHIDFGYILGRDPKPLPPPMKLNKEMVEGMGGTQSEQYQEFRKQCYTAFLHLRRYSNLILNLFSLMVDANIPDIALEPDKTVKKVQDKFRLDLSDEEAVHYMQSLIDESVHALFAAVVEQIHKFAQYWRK", "log2 fold change": -0.345},
      {"target": "UniProt P52332 (peptide sequence: NVLVESEHQVK, peptide start residue: 1007)", "log2 fold change": -2.98},
      {"target": "UniProt Q8C5L7 (peptide sequence: NGAQIAEGFR, peptide start residue: 267)", "sequence (Q8C5L7 whole entry)": "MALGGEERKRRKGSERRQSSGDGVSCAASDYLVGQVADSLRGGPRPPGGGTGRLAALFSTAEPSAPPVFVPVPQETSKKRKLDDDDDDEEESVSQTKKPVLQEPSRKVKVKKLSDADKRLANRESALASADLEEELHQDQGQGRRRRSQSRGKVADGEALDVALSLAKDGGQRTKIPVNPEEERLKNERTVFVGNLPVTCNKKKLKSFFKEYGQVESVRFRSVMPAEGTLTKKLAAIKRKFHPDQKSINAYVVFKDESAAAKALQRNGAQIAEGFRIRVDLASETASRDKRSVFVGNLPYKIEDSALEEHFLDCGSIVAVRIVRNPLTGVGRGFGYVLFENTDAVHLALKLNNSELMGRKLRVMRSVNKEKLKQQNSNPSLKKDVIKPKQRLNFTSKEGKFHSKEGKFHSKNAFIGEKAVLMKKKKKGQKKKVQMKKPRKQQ", "log2 fold change": 0.659},
      {"target": "UniProt Q9D6U8 (peptide sequence: HESLTSLNLER, peptide start residue: 130)", "log2 fold change": 0.435},
      {"target": "UniProt P58044 (peptide sequence: WWDNLNHLSPFVDHEK, peptide start residue: 208)", "log2 fold change": 1.05},
      {"target": "UniProt O35492 (peptide sequence: MLEFDPAQR, peptide start residue: 600)", "log2 fold change": -1.13},
      {"target": "UniProt Q8BX94 (peptide sequence: TALPAPMFTR, peptide start residue: 62)", "sequence (Q8BX94 whole entry)": "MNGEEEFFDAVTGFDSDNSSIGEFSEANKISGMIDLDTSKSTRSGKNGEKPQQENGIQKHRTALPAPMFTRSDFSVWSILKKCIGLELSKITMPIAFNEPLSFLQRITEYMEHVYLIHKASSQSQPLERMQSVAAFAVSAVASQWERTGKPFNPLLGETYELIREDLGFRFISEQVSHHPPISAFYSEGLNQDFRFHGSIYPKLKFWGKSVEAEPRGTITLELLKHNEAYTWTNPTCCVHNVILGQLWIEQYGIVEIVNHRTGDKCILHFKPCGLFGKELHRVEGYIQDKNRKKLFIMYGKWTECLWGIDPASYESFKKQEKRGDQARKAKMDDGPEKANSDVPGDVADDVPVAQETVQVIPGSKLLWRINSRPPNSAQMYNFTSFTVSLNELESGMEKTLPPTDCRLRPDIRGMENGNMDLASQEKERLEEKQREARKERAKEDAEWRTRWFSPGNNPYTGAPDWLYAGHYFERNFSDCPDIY", "log2 fold change": 0.84},
      {"target": "UniProt P18654 (peptide sequence: GAMAATYSALNR, peptide start residue: 701)", "log2 fold change": 0.612},
      {"target": "UniProt P41241 (peptide sequence: GSLVDYLR, peptide start residue: 272)", "sequence (P41241 whole entry)": "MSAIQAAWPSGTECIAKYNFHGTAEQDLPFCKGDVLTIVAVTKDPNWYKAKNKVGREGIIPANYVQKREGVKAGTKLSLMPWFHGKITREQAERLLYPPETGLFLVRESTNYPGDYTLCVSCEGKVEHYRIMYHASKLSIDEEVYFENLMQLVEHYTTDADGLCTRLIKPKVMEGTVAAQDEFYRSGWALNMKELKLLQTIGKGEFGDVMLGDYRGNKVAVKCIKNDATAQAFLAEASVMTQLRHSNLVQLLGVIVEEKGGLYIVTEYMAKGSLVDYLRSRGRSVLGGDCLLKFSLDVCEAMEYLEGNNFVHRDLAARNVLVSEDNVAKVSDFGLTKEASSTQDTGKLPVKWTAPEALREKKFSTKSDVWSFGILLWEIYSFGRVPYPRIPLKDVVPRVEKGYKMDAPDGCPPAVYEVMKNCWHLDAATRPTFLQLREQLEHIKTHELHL", "log2 fold change": -1.06},
      {"target": "UniProt Q9DCQ2 (peptide sequence: VTMATHPDGFRLEGPLAAAHSSGPR, peptide start residue: 152)", "log2 fold change": -0.804}
    ]}
  ]
}
